Bioassay records as filed in PubChem BioAssay.
Shown are actives, neighbours in structure and some others; about 32% of the full set was active somewhere.
CYP2C19 act: human CYP2C19 activators, primary screen, biochemical, luminescence; AID 1025, 2008; 96,000 tested, under 10 active; recombinant CYP2C19, luciferin-H EGE luminescence; active compounds read high; 0 = fully inhibited enzyme, 1 = untreated enzyme; Cytochrome P450 2C19 (Homo sapiens), P33261; activation factor at 5 µM;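 active = activation factor of at least 2 at 5 µM in the primary screen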;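 also: 0 = wells with 2.5 mM tranylcypromine and 1 = vehicle-only wells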
Target sequence (P33261 whole entry, looked up): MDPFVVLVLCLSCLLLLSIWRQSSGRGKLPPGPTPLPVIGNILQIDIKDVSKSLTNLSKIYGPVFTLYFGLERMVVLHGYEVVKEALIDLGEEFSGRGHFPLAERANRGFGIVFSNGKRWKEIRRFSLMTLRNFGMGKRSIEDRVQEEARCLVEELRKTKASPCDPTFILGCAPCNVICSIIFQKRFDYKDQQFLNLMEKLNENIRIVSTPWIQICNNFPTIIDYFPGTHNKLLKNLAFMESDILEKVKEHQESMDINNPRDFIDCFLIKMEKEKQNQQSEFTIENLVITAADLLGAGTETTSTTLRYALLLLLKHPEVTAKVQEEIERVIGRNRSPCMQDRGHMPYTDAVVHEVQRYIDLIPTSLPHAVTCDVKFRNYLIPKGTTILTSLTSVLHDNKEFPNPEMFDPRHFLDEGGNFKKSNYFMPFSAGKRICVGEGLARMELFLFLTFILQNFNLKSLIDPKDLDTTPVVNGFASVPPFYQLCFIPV
PostGolgi ctrl: growth inhibition of yeast control strain, primary screen, counter-screen for post-Golgi transport modulator project; efflux-deficient yeast background strain, growth absorbance A615, 16 h; inhibition, % at 10 µM; 98,000 tested, 5% active; AID 738, 2007
CYP2C19 inhib: blockers of cytochrome P450 2C19 activity – biochemical, luminescence, ADME assay, primary screen; CYP2C19 Supersomes, luciferin-H EGE luminescence, 30 min; inhibition, % at 5 µM; P33261; 96,000 tested, 21% active; AID 778, 2007;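 active = CYP2C19 inhibition above a set limit at 5 µM in the primary screen, cut at about 50% in these data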;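 also: plate controls were negative control wells for no effect and 2.5 mM tranylcypromine positive control for full effect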
PostGolgi yeast: phenotypic screen on post-Golgi transport, primary screen. post-Golgi transport phenotypic cell assay. inhibition, % at 10 µM. 98,000 tested, 0.9% active;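 also: yeast cells grown in 1536-well plates; yeast grown about 18 h at 30C before absorbance read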
CYP2C9 inh: blockers of cytochrome P450 2C9 activity – biochemical, luminescence, ADME assay, primary screen; P11712; CYP2C9 Supersomes, luciferin-H conversion; inhibition, % at 5 µM; 96,000 tested, 20% active; AID 777, 2007;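 active = blocking of liver enzyme CYP2C9 beyond about 50% at 5 µM, limit read from the data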
CYP2C9 activ: human CYP2C9 activators, primary screen, biochemical, luminescence; activation factor at 5 µM; recombinant CYP2C9, luciferin-H conversion; active compounds read high; factor 1 = untreated enzyme, 0 = blocked; Cytochrome P450 2C9 (Homo sapiens), P11712; 96,000 tested, 1.4% active;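 active = activation factor of 2 or more for CYP2C9 at a 5 µM dose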;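 also: 0 = sulfaphenazole-blocked wells and 1 = vehicle-only wells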
* = called active by the depositor; . = not tested or not shown. Rule as the data show it, unless noted: active = inhibition above about 30%; inactive = the rest.

SMILES | CYP2C19 act | PostGolgi ctrl | CYP2C19 inhib | PostGolgi yeast | CYP2C9 inh | CYP2C9 activ
CCOC(=O)C1=C(C)n2c(s/c(=C/c3cccc([N+](=O)[O-])c3)c2=O)=NC1c1ccc(O)c(OC)c1 (stereo not drawn) | 0.4 | 39* | 55* | 61* | 67* | 0.3
Cc1ccc(O)c(N=CC2=C(O)c3ccccc3C2=O)c1 | 0.5 | 32* | 50 | 1 | 79* | 0.2
CCC(O)CNc1nc(-n2nc(C)cc2C)nc2sc3c(c12)CCCC3 (stereo not drawn) | 0.9 | . | 8 | . | 17 | 0.8
CCOC(=O)c1[nH]c2cc3c(cc2c1NC(=O)CN1CCC(C)CC1)OCO3 | 0.4 | 5 | 61* | 1 | 68* | 0.3
Cc1ccc(-c2noc(CN(C(=O)c3cccc(Br)c3)C(C)C)n2)cc1 | 0.2 | 27 | 82* | 5 | 87* | 0.1
CCCCC(c1nnnn1CS(=O)(=O)c1ccc(C)cc1)N1CCN(c2ccccc2)CC1 (stereo not drawn) | 0.4 | 21 | 65* | -2 | 69* | 0.3
Cc1ccc(C(=O)CCNc2ccc(Br)cc2)o1 | 0.1 | 19 | 91* | -9 | 27 | 0.7
Cc1ccc2cc(CCNC(=O)C3CCCC3)c(=O)[nH]c2c1 | 1 | 12 | 0 | 4 | -11 | 1.1
COc1ccc(NC(=O)c2ccco2)cc1NC(=O)c1cccc(OC(C)C)c1 | 0.4 | 27 | 64* | -4 | 44 | 0.6
CC1(C(=O)Nc2nnc(SCc3ccccc3)s2)Cc2ccccc2C(=O)O1 (stereo not drawn) | 0.9 | 19 | 15 | 3 | 79* | 0.2
Cc1cccc(NC(=O)CN2NS(=O)(=O)c3ccccc3C2=O)c1 | 0.7 | -3 | 33 | 7 | 59* | 0.4
COc1cc(C2C3=C(CCCC3=O)Nc3[nH]n(-c4ccccc4)c(=O)c32)ccc1O (stereo not drawn) | 1 | -5 | -4 | 8 | -4 | 1
COC(=O)c1ccccc1NC(=O)CSc1nnc(-c2ccoc2C)n1C | 0.3 | 5 | 74* | 1 | 32 | 0.7
COC(=O)C1(CCSC)NC(c2ccco2)C2C(=O)N(C)C(=O)C21 (stereo not drawn) | 0.4 | -12 | 60* | 16 | -6 | 1.1
CCn1c(SCC(=O)c2ccc3ccccc3c2)nnc1-c1ccco1 | 0.8 | 24 | 19 | 12 | 40 | 0.6
C/C(=N\N=C(/N)SC1CC(=O)N(c2cccc(Cl)c2)C1=O)c1cccs1 (stereo not drawn) | 1 | -8 | -5 | 5 | 61* | 0.4
Cc1cccc(CC2CC(=O)N(c3ccccc3)C2=O)c1 (stereo not drawn) | 0.1 | 16 | 88* | -3 | 23 | 0.8
O=C(OCC(=O)N1CCN(C(=O)c2ccco2)CC1)c1sc2cc(F)ccc2c1Cl | 1 | 3 | -3 | -4 | -28 | 1.3
O=C(Cn1cc(C(=O)c2cccs2)c2ccccc21)NCC1CCCO1 (stereo not drawn) | 0.3 | 6 | 67* | 6 | 47 | 0.5
N/C(=N\S(=O)(=O)c1ccc(Cl)s1)c1ccccc1 | 0 | 1 | 97* | 21 | 43 | 0.6
COc1cccc(C(=O)Nc2cc(NC(=O)c3ccco3)ccc2OC)c1 | 0.7 | 4 | 29 | -4 | 32 | 0.7
Clc1ccc(SCc2cc(-c3ccccc3)on2)cc1 | 0.1 | 0 | 90* | 3 | -19 | 1.2
Cc1ccc(C(=O)Nc2nc(=O)n(C(=O)c3ccccc3Cl)s2)cc1 | 0.3 | 18 | 66* | -12 | 94* | 0.1
O=C(N1CCCC1)C12CCC3CC(CC(C3)C1)C2 | 0.7 | 3 | 26 | 6 | 8 | 0.9
COc1cccc(-c2cc(C(F)(F)F)nc(N3CCN(c4ccccc4)CC3)n2)c1 | 0.9 | 1 | 7 | -1 | 28 | 0.7
SMILES | CYP2C19 act | PostGolgi ctrl | CYP2C19 inhib | PostGolgi yeast | CYP2C9 inh | CYP2C9 activ
Cc1ccc(C(=O)Oc2cccc(NC(=O)c3ccco3)c2)cc1S(=O)(=O)N1CCC(C)CC1 | 0.4 | 3 | 60* | -2 | 85* | 0.1
CCOC(=O)c1[nH]c2cc3c(cc2c1NC(=O)CN1CCc2ccccc2C1)OCO3 | 0.3 | 2 | 68* | 13 | 55* | 0.4
COc1ccc(N2C3=[N+](CC2(C)O)c2ccccc2CC3)cc1 (stereo not drawn) | 0.8 | 7 | 21 | 0 | 15 | 0.9
CCOc1cc(S(=O)(=O)N2CCCCCC2)ccc1F | 0.1 | 8 | 87* | -1 | -31 | 1.3
CCC(C)NC(=O)c1ccccc1NC(=O)c1ccc(CSc2ccc(C)cc2)cc1 (stereo not drawn) | 1.1 | -6 | -5 | 2 | 24 | 0.8
Cn1cc(C(=O)c2ccccc2)cc1-c1nc2ccccc2n1C | 0.2 | 15 | 83* | -4 | 73* | 0.3
COc1ccccc1CNC(=O)c1cnccn1 | 0.7 | 3 | 26 | 1 | -46 | 1.5
Cc1cccc(N2C(=S)N=C(Nc3c(C)cccc3C)C23CCOC(C)(C)C3)c1 (stereo not drawn) | 1.1 | 6 | -14 | -7 | -14 | 1.1
CC(C)c1ccc(NC(=O)CCNS(=O)(=O)c2cccc3nsnc23)cc1 | 0.9 | 6 | 11 | -8 | 46 | 0.5
O=C1CCCc2c1cc(C(=O)NCc1ccco1)c(=O)n2-c1ccc(Cl)cc1 | 0.2 | 18 | 84* | 9 | -3 | 1
Cc1nc(N)c(C#N)c(-c2ccccc2)c1C | 0.8 | 31* | 17 | -1 | 22 | 0.8
Cc1cc2c(nn1)CCC/C2=N\O | 1.1 | -1 | -10 | 9 | -14 | 1.1
Cc1ccccc1NS(=O)(=O)c1cc(C(=O)Nc2ccccc2-c2ccccc2)ccc1Cl | 0.6 | 27 | 36 | -8 | 84* | 0.2
COc1ccc(N2CCN(C(c3cccs3)C(C)NS(=O)(=O)c3ccccc3)CC2)cc1 (stereo not drawn) | 0.7 | 39* | 28 | 3 | 22 | 0.8
COc1ccc(NC(=O)CSc2ccc3c(c2)OCCO3)cc1OC | 0.5 | 6 | 46 | 4 | 64* | 0.4
N#CC1=C(N)NC(SCC(=O)Nc2ccc(Br)cc2)=C(C#N)C12CCCCC2 | 0 | -9 | 100* | -8 | 96* | 0
Cc1ccc(S(=O)(=O)Cn2cnnn2)cc1 | 0.9 | 13 | 10 | 2 | 3 | 1
O=C(O)C(CCCCN1C(=O)C2C3C=CC(C3)C2C1=O)N1C(=O)C2C3C=CC(C3)C2C1=O (stereo not drawn) | 1.1 | 11 | -12 | 2 | 4 | 1
Cn1c(Oc2ccc(Cl)cc2)c(C=O)c2ccccc21 | 0.4 | 9 | 58* | 1 | 30 | 0.7
CCc1cc2c(=O)c(-c3cnn(-c4ccccc4)c3)c(C)oc2c(CN2CCCCC2)c1O | 0.5 | 4 | 46 | 5 | 28 | 0.7
CCCCNC(=O)CC1SC(=NCC)N(CC)C1=O (stereo not drawn) | 0.6 | -1 | 37 | -11 | -74 | 1.7
Cc1ccc2c(c1)-c1c(cnn1CC(=O)Nc1ccccc1N1CCN(C)CC1)CO2 | 1 | 5 | -2 | 2 | 26 | 0.7
